Source: PubChem BioAssay (NCI)
The panel holds about 83,000 compounds, 20% with a hit somewhere; the sample as a whole holds those more often.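 Values shown are percent growth following 48 h exposure of cells in 96-well plates to a single concentration of compound; below 10 was considered active.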 Values without a mark were called inactive. Calls of active or inactive are those of the source.

Key:
Test in all cases: NCI-60 one-dose screen, 48 h (100 = growth as untreated, 0 = no growth, -100 = all killed)
Settings in all cases: 10 µM unless noted
NCI-H23 lung = test system: NCI-H23 lung
NCI-H226 lung = test system: NCI-H226 lung
NCI-H322M lung = test system: NCI-H322M lung
HOP-62 NSCLC = test system: HOP-62 NSCLC
NCI-H460 lung = test system: NCI-H460 lung
NCI-H522 lung = test system: NCI-H522 lung
A549/ATCC NSCLC = test system: A549/ATCC NSCLC
786-0 renal = test system: 786-0 renal
COLO 205 colon = test system: COLO 205 colon
DU-145 prostate = test system: DU-145 prostate
K-562 leukemia = test system: K-562 leukemia
MALME-3M melanoma = test system: MALME-3M melanoma
MDA-MB-231 breast = test system: MDA-MB-231 breast
RXF 393 renal = test system: RXF 393 renal
SF-268 CNS = test system: SF-268 CNS
SF-295 CNS = test system: SF-295 CNS
SF-539 CNS = test system: SF-539 CNS
UACC-257 melanoma = test system: UACC-257 melanoma
M14 melanoma = test system: M14 melanoma

Row | Structure (SMILES) | growth (NCI-H23 lung) [%] | growth (NCI-H226 lung) [%] | growth (NCI-H322M lung) [%] | growth (HOP-62 NSCLC) [%] | growth (NCI-H460 lung) | growth (NCI-H522 lung) [%] | growth (A549/ATCC NSCLC) [%] | growth (786-0 renal) [%] | growth (COLO 205 colon) | growth (DU-145 prostate) [%] | growth (K-562 leukemia) | growth (MALME-3M melanoma) [%] | growth (MDA-MB-231 breast) [%] | growth (RXF 393 renal) [%] | growth (SF-268 CNS) [%] | growth (SF-295 CNS) [%] | growth (SF-539 CNS) [%] | growth (UACC-257 melanoma) [%] | growth (M14 melanoma) [%]
1 | COc1ccc(-c2cc(-c3cn(-c4cccc(Cl)c4)nc3-c3ccc(OC)cc3)[nH]c(=S)n2)cc1 | 83 | 85.8 | 95.5 | 99.1 | 33.5% | 77.7 | 50.4 | 96.5 | 86.6% | 50.1 | 101% | 90.9 | 67.7 | 102 | 70.6 | 93 | 92.2 | 71.5 | 92
2 | CC(=O)c1ccc(Br)c([N+](=O)[O-])c1 | 106 | 112 | 107 | 109 | 109% | 27.6 | 100 | 95.4 | 127% | 113 | 89.7% | 98.6 | 117 | 113 | 117 | 96.9 | 107 | 111 | 97.2
3 | Cc1cc([N+](=O)[O-])c(C)cc1N | 103 | 101 | 107 | 103 | 109% | 77.5 | 104 | 103 | 121% | 115 | 100% | 104 | 90.3 | 105 | 105 | 109 | 105 | 109 | 104
4 | Clc1ccc(-c2cnc3nonc3n2)s1 | 74.3 | 100 | 96.6 | 84.5 | 92.6% | 53.5 | 85 | 86.1 | 67.6% | 89.7 | 41.7% | 83 | 85.2 | 109 | 82.7 | 92.8 | 97.5 | 64.4 | 86.6
5 | CC(SC(C)C(=O)N/N=C/c1cccc(Cl)c1)C(=O)N/N=C\c1cccc(Cl)c1 (configuration not stated) | 86.8 | 93.2 | 84.3 | 90.4 | 20.5% | 60 | 15.2 | 90.9 | 74.7% | 71.9 | 79.7% | 88.9 | 28.1 | 91.2 | 69 | 66.2 | 106 | 104 | 85.1
6 | COc1ccc(CNc2c3ccccc3nc3ccccc23)cc1F | 27 | 43 | 31.6 | 44.5 | 6.34% (active) | 36.2 | 22.8 | 26 | 8.7% (active) | 27.2 | 4.81% (active) | 23.6 | 29.2 | 11.1 | 49.1 | 20.1 | 18.2 | 37.8 | 19.9
7 | COc1cc2ncnc(Nc3ccc(S(=O)(=O)Nc4nccs4)cc3)c2cc1OCCCN1CCOCC1 | 104 | 99.7 | 102 | 93.3 | 105% | 88.6 | 103 | 108 | 103% | 110 | 106% | 99.8 | 99.2 | 111 | 98.3 | 108 | 98.6 | 101 | 107
8 | c1csc(-c2cnc3nonc3n2)c1 | 72.8 | 88.1 | 90.4 | 87.9 | 102% | 70.7 | 94.2 | 101 | 91.3% | 108 | 67.4% | 100 | 82 | 117 | 88.7 | 101 | 96.8 | 75.3 | 89.4
